Hits are enriched below; roughly 1.4% of the tested compounds scored in any of these assays.
a7 integrin act: activators of alpha7 integrin expression for muscular dystrophy | 350,000 compounds, 0.064% hits | Potency, µM (titrated, usually from 38.3 µM), without a hit: at the top dose activation, hits mostly activators | AID 624291 | alpha7betagal myoblasts, beta-gal FDG fluorescence, 48 h;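 also: potency is read from the fitted curve at half-maximal effect; 100% = response of the positive control SU9516; nearly all actives have a fitted effect of over 60% in size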
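Alpha7betagal+/- myoblasts (passage 13) were plated 16-24 hr, then exposed to compounds (1:260 dilution of DMSO stock) for 48 hours at 37C. After MPER lysis, β-galactosidase reporter activity was read as FDG fluorescence (ex 480/em 540) after 30 minutes.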
IL2 activator: IL-2 activation; activation, % (series mostly up to about 46 µM); IL-2 activation reporter assay, cell-based qHTS; stimulated with anti-CD3/CD4/CD28 beads; in transgenic mouse T cells; 360,000 compounds, 0.065% hits; in the data active = activation above about 50%; inconclusive = mostly about 30% to 49%; also: 0% is about no effect
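EGFP and DsRed fluorescence is measured by plate cytometry in unstimulated transgenic mouse T cells exposed to compound for 60 minutes, then stimulated 18 hours at 37 degrees C with anti-CD3/anti-CD4 beads plus anti-CD28.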
BRCA1 expr act: BRCA1 expression activation; MCF7-BRCA1-FFLuc reporter, luminescence, 48 h; response scale: scaled: vehicle 0%, 10 µM genistein 100%; Potency, µM (series often up to 46.1 µM), for inactives: at the top dose activation, actives largely listed as activators; 380,000 compounds, 1.1% hits; also: potency is read from the fitted curve at half-maximal effect; nearly all actives have a fitted effect of over 80% in size
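Luminescence from a BRCA1-driven firefly luciferase in MCF7 cells was the read-out, taken 15 min after substrate addition following 48 h compound exposure at 37 °C. Data were normalized to a 10 microM genistein control and DMSO vehicle.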
Chronic BCR inh: blocks chronic active B-cell receptor signaling. 340,000 compounds, 0.05% hits. Potency, µM (doses to about 46.1 µM), for the others: at the highest dose activity change, negative = inhibition, actives largely listed as inhibitors. ABC-DLBCL IkBa-CBG/CBR reporter, luminescence ratio, 4 h; active = well fitted inhibition curve with a large enough effect in the signal ratio, with a control signal flat, not every such curve was filed as active; inconclusive = small, poorly fitted or top-dose-only effect, or effect the other way, or a change in a side signal; the % refers to the signal ratio;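 also: potency is read from the fitted curve at half-maximal effect; plate controls were basal doxycycline-induced cells for no effect and cells given 10 µM MG132 for full effect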
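Cell line TMD8 (human ABC DLBCL), stably expressing tet-inducible CBG68-IkBa fusion and CBR; IMDM/0.5% FBS; cpd up to 46 uM; dox induction, 4 h, 37C/5% CO2; dual luminescence; green/red ratio; MG132 control.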
N370S GC: inhibits or activates N370S mutant glucocerebrosidase. P04062. Potency, µM (top dose mostly 59.4 µM), inactives show at the top dose activity change, negative = inhibition, most hits filed as inhibitors. N370S GC spleen homogenate, 4MU-glucoside fluorescence. 330,000 compounds, 0.092% hits;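 also: potency is read from the fitted curve at half-maximal effect; 0% = full enzyme activity and -100% = no enzyme basal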
Nrf2 activator: Nrf2 pathway activation | AREc32 ARE-luciferase reporter (MCF7-derived line), luminescence, 24 h | Potency, µM (doses to about 46.1 µM), for the others: at the top dose activation, hits mostly activators | 410,000 compounds, 0.31% hits | AID 624171; also: potency is read from the fitted curve at half-maximal effect; % of control where 0% means no effect; nearly all actives have a fitted effect of over 65% in size
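Quantitative high-throughput format: AREc32 reporter cells, 1000 per well, received compound by pin transfer and were incubated 24 hr at 37 deg C, 5% CO2, before Steady-Glo luminescence detection.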
* = called active by the depositor; ? = inconclusive; . = not tested or not shown; [ ] = remark or other dose. Unless noted, calls follow the shape of the dose curve; as a rule, active = well fitted curve in the direction sought with a large enough effect; inconclusive = small, poorly fitted or top-dose-only effect, or another doubt; inactive = no such curve, though single readings can be large; an effect the other way counts as inactive or inconclusive.

SMILES	a7 integrin act	IL2 activator	BRCA1 expr act	Chronic BCR inh	N370S GC	Nrf2 activator
COc1ccc2nc3oc(C(=O)N4CCCCC4)cc3cc2c1	6%	-3	7.1µM*	?	10%	0%
CCN1C(=O)N/C(=C/c2ccc(C)o2)C1=O	17%	-1	1%	?	8%	9%
COc1cc(OC)nc(NC(=S)NC(=O)c2ccccc2)n1	15%	0	-48%	?	1%	11µM*
C=CCSc1nccc(-c2cc(Cl)sc2Cl)n1	9%	-4	-36%	7%	6%	10µM*
CCOC(=O)[C@]12CCC=C1N(CCC1=CCCCC1)C(=O)[C@H](CC(=O)N1CCSCC1)C2	.	0	-4%	.	.	1%
CCOc1ccc(NC(=O)Cc2ccccc2)cc1	14%	-1	7.1µM*	?	-1%	2%
COc1ccccc1OCCNC(=O)c1ccc2c(c1)CCC2	-89%	0	11µM*	-3%	2%	3%
CCOC(=O)c1ccc(NC(=S)N2CCCC(C)C2)cc1 (centres undefined)	-22%	-1	58%	-11%	-27%	0%
COc1cccc(NC(=O)c2ccc(NC(=O)C(C)(C)C)cc2)c1	24%	0	4µM*	6%	-18%	3%[9.22 µM]
CCc1ccc(NC(=O)CN2C(=O)C(c3ccc(C)cc3)=NC23CCCCC3)cc1	.	.	.	.	.	4%
CC1CCc2c(sc(NC(=O)C3CCCO3)c2C#N)C1 (centres undefined)	8%	1	10µM*	-1%	20%	3%
CCN(C(=O)c1ccccc1F)c1nc(-c2ccc(OC)cc2)cs1	-28%	0	7.9µM*	?	2%	6%
Cc1cc(C)c2sc(NC(=O)c3ccc([N+](=O)[O-])o3)nc2c1	-15%	-2	-1%	?	-4%	7.9µM*
COc1ccc(-c2nsc(NC(=O)c3oc4ccccc4c3C)n2)cc1	.	.	.	.	.	0%
NC(=O)N/N=C/c1ccc(-c2ccc([N+](=O)[O-])cc2)o1	-5%	0	42%	?	-21%	5%
CC(=O)Nc1ccc(Nc2nc(Nc3ccc(Cl)cc3)nc(N3CCOCC3)n2)cc1	.	.	-18%	.	.	.
COCCNC(=O)C1CCCN(C(=O)Cc2ccc(F)cc2)CC1 (centres undefined)	.	0	0%	.	.	0%[9.22 µM]
O=C(NC(=S)Nc1cccc(O)c1)c1ccco1	7%	2	?	?	-8%	11µM*
CCCn1cnc2c(SCc3ccccc3)nc(N)nc21	-1%	-1	?	.	.	4%
CCc1ccc(C(=O)Cc2cc3cccc(OC)c3oc2=O)cc1	15%	-1	11µM*	?	?	6%
COc1cccc2cc(CC(=O)c3ccc(C)c(C)c3)c(=O)oc12	-4%	0	11µM*	?	-14%	4%
Cc1ccc(NC(=S)N/C(=N/S(=O)(=O)c2ccccc2)c2ccccc2)cc1	-16%	-3	13µM*	?	6%	3%
C[C@](N)(Cc1ccc(O)c(O)c1)C(=O)O	.	2	-1%	0%	7%	0%
O=c1[nH]c(=S)[nH]c2n[nH]nc12	.	.	13%	.	.	.
CCOc1cccc(C(=O)NC(=S)Nc2ccccc2)c1	-16%	0	11µM*	?	?	3%[9.22 µM]
SMILES	a7 integrin act	IL2 activator	BRCA1 expr act	Chronic BCR inh	N370S GC	Nrf2 activator
COc1ncc2nc(-c3cccc(C#N)c3)c(=O)n(CCC#N)c2n1	.	.	.	.	14%	.
CSc1ccccc1-c1cnc2cccnn12	.	0	13%	.	.	0%
CC1CC(C)CN(C(=O)c2cc3ccccc3o2)C1 (centres undefined)	6%	-1	-11%	15%	-1%	8%
Cc1ccc(S(=O)(=O)N2C[C@@H](C)[C@]3(C2)[C@H](O)[C@H](OC(=O)NCc2ccco2)C[C@H]2C(=O)N(c4ccccc4)C(=O)[C@H]23)cc1	-9%	-1	0%	.	.	0%
COc1ccc(C2=NN3C(C2)c2ccccc2OC3c2cccs2)cc1 (centres undefined)	-14%	-1	10µM*	?	-4%	24%
CC(C)OCCOc1ccc2oc(-c3ccco3)cc(=O)c2c1	-8%	-1	8.9µM*	?	?	0%
Cc1ccc(OCCCCn2c(CCNC(=O)C3CCCCC3)nc3ccccc32)cc1	.	.	5%	.	.	.
COc1ccccc1C1N=C(c2ccccc2C)NO1 (centres undefined)	-13%	1	13µM*	-12%	0%	?
CC(=O)N/C(=C\c1ccccc1)C(=O)OCC(=O)Nc1cc(S(=O)(=O)N(C)C)ccc1C	-36%	-2	-6%	6%	-3%	3%
O=C(O)c1nn(-c2ccccc2)nc1-c1nn(-c2ccccc2)nc1C(=O)O	15%	0	2%	10%	9%	0%
O=c1c2ccccc2oc2ncccc12	9%	0	13µM*	2%	0%	2%
O=c1c(-c2cccc(F)c2)nc2cncnc2n1Cc1ccccc1	.	.	.	.	4%	.
Cc1cc(C(=O)COC(=O)c2cc(Cl)ccc2N)c(C)n1Cc1ccco1	15%	0	2.8µM*	0%	?	3%
COc1cccc(-c2cc3nc(NCCN4CCCC4)n(C)c(=O)c3s2)c1	.	0	5%	.	.	12%
CCOC(=O)C(=CNc1ccc(-c2ccco2)c(Cl)c1)C(=O)OCC	-32%	1	15%	?	8%	15%
O=C(N/N=C/c1ccc2c(c1)OCO2)c1ccc2c(c1)OCO2	1%	-1	8.9µM*	?	-8%	0%
O=C(Nc1nc2c(F)cc(F)cc2s1)c1ccco1	10%	-3	?	?	-2%	?
CC(=O)Nc1ccc2nc(-c3ccc(Br)o3)[nH]c2c1	10%	0	10µM*	?	-9%	3%
COc1ccc(Cc2nc3ccc(C(=O)N4CCCCC4CCO)cc3o2)cc1 (centres undefined)	-25%	-3	12%	-2%	-4%	2%
C[C@@H]1CN([C@H](C)CO)S(=O)(=O)c2ccc(C#Cc3ccccc3F)cc2O[C@H]1CN(C)C(=O)c1ccc2c(c1)OCO2	-63%	-1	-51%	.	.	-5%
CCCCOc1ccc(C(N)=O)cc1	.	.	0%	.	.	.
CCc1ccc2oc(C(=O)NCc3ccccc3)cc(=O)c2c1	.	.	.	.	.	1%
Cc1cccc(/C=N/NC(=O)Cc2cccs2)c1	-3%	0	11µM*	?	7%	4%
CCN(CC)c1ccc2nc3c4ccccc4c(=O)cc-3oc2c1	5%	-6	0.89µM*	-1%	0%	0%
NCC(=O)c1c[nH]c2ccccc12	.	.	13%	.	.	.
CN(C)c1ccc(/C=C/c2ncnc3ccccc23)cc1	.	.	50%	.	.	.

Source: PubChem
